Among the data in PubChem BioAssay (NCATS) are Potency values, retold here.

Results filed as inconclusive are left out. Where a call stands in place of a potency, no number is given. Active and inactive are the calls of the source. The call rests on the fitted dose curve; in most records, active means well fitted cell-killing curve with a large enough effect; inconclusive means small, poorly fitted or top-dose-only effect; inactive means flat fitted curve, though single readings scatter.
Potency means the concentration at half of the fitted maximal effect.

This assay is described as follows: Cell Viability - LYMP2-002 (AID 977).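 Further: compound exposure lasted 24 h at 37 °C.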 The note with it: LYMP2-002 lymphoblastoid cell viability, qHTS; series mostly up to 92.2 µM. An excerpt: NIH Chemical Genomics Center [NCGC]
NIH Molecular Libraries Screening Centers Network [MLSCN]
National Institutes of Environmental Health Sciences [NIEHS]
National Toxicology Program [NTP]
We have developed a 1536-well cell-based assay for quantitative high throughput screening (qHTS) against a number of cell lines to determine in vitro cytotoxicity of small molecules. This particular assay uses a human lymphoblastoid cell line (LYMP2-002) purchased from Coriell Institute for Medical Research.
NCGC Assay Protocol Summary:
The CellTiter-Glo luminescent cell viability assay (Promega) is a homogeneous method to measure the number of viable cells in culture. The end point readout of this assay is based on quantitation of intracellular ATP, an indicator of metabolic activity, using the luciferase reaction. Luciferase catalyzes the oxidation of beetle Luciferin to oxyluciferin and light in the presence of ATP. The luminescent signal is proportional to amount of ATP present.
Using the CellTiter-Glo luminescent cell viability assay, the amount of cellular ATP was measured in the lymphoblastoid cell line with complete culture medium following compound treatment for 24 hours. The assay was performed in opaque white Kalypsys 1536-well plates. In the screen, tetraoctylammonium bromide was used as positive control. Library compounds were measured for their ability to cause acute toxicity in the cell line, as reflected by a decrease in intracellular ATP levels, in a concentration-dependent manner. […] AC50 values were determined from concentration-response data modeled with the standard Hill equation.
qHTS protocol for CellTiter Glo lymphoblastoid cellular assay
[Step] [Parameter] [Value] [Description]
1. Reagent; 5 uL; 2500 lymphoblastoid cells/well
2. Time; 5 hr; 37 C incubation
4. Controls; 23 nL; Tetraoctylammonium bromide 6.4pM to 92 uM
5. Time; 24 hr; 37 C incubation
6. Reagent; 5 uL; CellTiter Glo reagent
7. Time; 30 min; Room Temperature
8. Detection; Luminescence; Viewlux plate reader
Keywords: cell viability, cytotoxicity, lymphoblastoid cell line, luminescence, NTPHTS, NTPHTS_NCGC, NIEHS, DSSTox, MLSMR, MLSCN, NIH Roadmap, qHTS, NCGC
Background: In qHTS, concentration-response curves come from the screen itself.
Take `C=CCc1ccc(O)c(OC)c1`: the Potency result was “inactive”.

Regarding `CC(O)C(=O)O` (stereo not drawn), the Potency result was “inactive”.

On to `CN(C)/N=N/c1nc[nH]c1C(N)=O`, for which the Potency result is “inactive”.

Regarding `O=C1OC(c2ccc(O)cc2)(c2ccc(O)cc2)c2ccccc21`, the Potency result is “inactive”.

Take `Nc1ccc(C(=O)O)cc1`: the Potency result was “inactive”.

Take `O=c1ccc2ccccc2o1`: the Potency result is “inactive”.

`CCCCCCc1ccc(O)cc1O`: the Potency result is “inactive”.

As to `CC(=O)Oc1ccc(C(c2ccc(OC(C)=O)cc2)c2ccccn2)cc1`, the Potency entry is “inactive”.

Consider `O=C(O)CCCCC(=O)O`, for which the Potency entry is “inactive”.

`CC/C(=C(/CC)c1ccc(O)cc1)c1ccc(O)cc1`: the Potency entry was “inactive”.

For `CC(C)(C)CC(C)(C)c1ccc(OCCOCC[N+](C)(C)Cc2ccccc2)cc1`, the Potency is 25.1 µM (active).

Take `COC1=CC(=O)C[C@@H](C)[C@]12Oc1c(Cl)c(OC)cc(OC)c1C2=O`: the Potency result is “inactive”.

Take `COc1cccc2c1C(=O)c1c(O)c3c(c(O)c1C2=O)C[C@@](O)(C(=O)CO)C[C@@H]3O[C@H]1C[C@H](N)[C@H](O)[C@H](C)O1`: the Potency was 0.251 µM (active).
